The text below walks through data of PubChem BioAssay (NCATS).

Results filed as inconclusive are left out. Calls of active or inactive are those of the source. Unless noted, calls follow the shape of the dose curve; as a rule, active = well fitted curve in the direction sought with a large enough effect; inconclusive = small, poorly fitted or top-dose-only effect, or another doubt; inactive = no such curve, though single readings can be large; an effect the other way counts as inactive or inconclusive.

The nature of assay [1]: qHTS Assay for Identification of Small Molecule Agonists for NFkB Signaling Pathway. (AID 624478).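 Also: compounds tested together with TNF alpha at its EC50 of 10 pM; 0% is about no effect.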 The method in brief:
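ME-180 cervical carcinoma, stable NFkB-RE beta-lactamase reporter; 1000 cells/well, overnight attachment; cpd + TNF alpha 10 pM final, 5 h 37 C; LiveBLAzer 2 h RT; FRET 460/530 nm, ex 405 nm.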
(qHTS replaces the single test concentration by a dilution series.)

Assay [2] can be described thus: qHTS Assay for Identification of Small Molecule Antagonists for NFkB Signaling Pathway. (AID 624479; calls by dose curve;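 also: pathway stimulated with TNF alpha; % is scaled to controls: 0 for no effect and ±100 for the full control effect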).
A short description of assay [3]: Cell Proliferation Assay against the TMD8 Cell Line (AID 651645).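 Also: cells exposed to compound for 48 h before reading.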 The note with it: TMD8 DLBCL cell line proliferation/viability; at 46.1 µM (top of the series) unless noted. The method in brief:
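Cell viability of the ABC DLBCL line TMD8 is measured by CellTiter-Glo luminescence following a 48-hour incubation with compound. Percent activity uses DMSO as 100% and 9.2 uM bortezomib (final) as 0%.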

A short description of assay [4]: Cell Proliferation Assay against the HBL1 Cell Line (AID 651646).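 Also: cells exposed to compound for 48 h before reading.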 The following applies: HBL1 DLBCL cells; at 46.1 µM (top of the series) unless noted. A digest of the protocol:
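500 log-phase HBL1 cells per well in phenol red-free RPMI with 5% FBS were treated with compounds for 48 h at 37 °C, 5% CO2. Viability was read by CellTiter-Glo luminescence, normalized to DMSO (100%) and 9.2 uM bortezomib final (0%).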

Assay [5] can be described thus: Cell Proliferation Assay against the TMD8 Cell Line (Caspase readout at 16 hrs) (AID 651712). Also: potency is read from the fitted curve at half-maximal effect. A digest of the protocol: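 TMD8 cells (500/well) in phenol-red-free RPMI with glutamine, 5% FBS, were exposed to compounds for 16 h at 37 °C. Caspase 3/7 activation was read by Caspase-Glo luminescence; percent activity normalised to DMSO (0%) and 9.2 uM bortezomib final (100%).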

Assay [6] can be described thus: Cell Proliferation Assay against the TMD8 Cell Line (Caspase readout at 8 hrs) (AID 651713).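 Also: 0% = DMSO and 100% = 9.2 µM bortezomib caspase signal.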 A digest of the protocol: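 Seed log-phase TMD8 cells, add compound by pin tool, incubate 8 h at 37C under 5% CO2, equilibrate to room temperature, add Caspase-Glo, wait 15 min, read luminescence; percent activity uses DMSO and 9.2 uM bortezomib controls.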
Assay [7] concerns the target Tyrosine-protein kinase Yes (Homo sapiens) (UniProt P07947). The assay can be described thus: qHTS for small molecule inhibitors of Yes1 kinase: Primary Screen (AID 686947).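 Also: plate controls were DMSO with enzyme for no effect and no-enzyme DMSO wells for full effect; nearly all actives have a fitted effect of over 60% in size.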 A digest of the protocol: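 Yes1 (4 nM) preincubated 20 min with compound, then 60 min room-temperature reaction with 0.1 mM ATP and 0.3 mg/mL poly(E4Y) in pH 7.5 Tris, 10 mM MgCl2. ADP measured by ADP-Glo luminescence, normalised to enzyme/no-enzyme controls.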

Assay [8] in a line: qHTS for small molecule inhibitors of Yes1 kinase: Counter Assay (AID 686950).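 Also: no kinase present so only ADP-Glo detection of a fixed ADP amount is tested; luminescence from ADP-Glo reporting ADP in a fixed ATP and ADP mixture; 0% = DMSO wells with ATP plus ADP and -100% = ATP-only wells without ADP.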 The method in brief:
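Enzyme-free ADP-Glo interference check: compounds were preincubated 20 min in buffer, then an ATP/ADP mix (0.08 mM ATP, 0.02 mM ADP final) was added for 60 min at room temperature before two-step ADP-Glo luminescence detection.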

For assay [9], the target named is Arylsulfatase A (Homo sapiens) (UniProt P15289). The assay can be described thus: qHTS screen for enhancers of Arylsulfatase A (ASA1): LOPAC Validation Assay (AID 720538). The note with it: outcome: dose series up to 57.5 µM. The method in brief: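 Cell-based enhancement test: residual ASA activity in SV40-transformed I179S patient fibroblasts is measured by pNCS turnover (0.5mM final, 14h, room temperature) following 48h compound incubation; higher fluorescence indicates activation.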
Arylsulfatase A (Homo sapiens), sequence (P15289 whole entry, looked up): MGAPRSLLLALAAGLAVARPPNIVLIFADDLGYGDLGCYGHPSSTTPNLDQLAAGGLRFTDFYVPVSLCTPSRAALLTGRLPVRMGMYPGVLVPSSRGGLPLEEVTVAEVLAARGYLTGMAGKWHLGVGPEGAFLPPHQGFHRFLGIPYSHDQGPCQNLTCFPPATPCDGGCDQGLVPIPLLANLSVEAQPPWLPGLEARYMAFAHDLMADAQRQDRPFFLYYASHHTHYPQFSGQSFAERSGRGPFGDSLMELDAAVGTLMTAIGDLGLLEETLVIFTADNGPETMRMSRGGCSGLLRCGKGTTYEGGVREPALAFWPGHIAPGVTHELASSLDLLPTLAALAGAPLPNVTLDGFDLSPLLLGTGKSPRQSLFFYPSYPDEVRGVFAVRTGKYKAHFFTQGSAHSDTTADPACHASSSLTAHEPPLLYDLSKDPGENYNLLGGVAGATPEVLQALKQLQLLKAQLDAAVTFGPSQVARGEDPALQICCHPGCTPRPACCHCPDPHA

Assay [10] in a line: qHTS for compounds that reverse cellular toxicity of Amyloid beta (A-beta) peptide in yeast: LOPAC Validation Assay (AID 720559).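 Also: plate controls were DMSO for no effect and equimolar ferric chloride plus clioquinol rescue for full effect.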 A digest of the protocol: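 Here, A-beta-toxic yeast grow with test compounds at 30 C for 48 hr before optical density at 600 nm is recorded; data are normalized against DMSO and the FeCl3-clioquinol control.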
Assay [11] in a line: qHTS for Activators of Parkin Expression: LOPAC Validation Assay (NLuc Reporter) (AID 720572;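 also: 0% = DMSO and 100% = positive control compound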). The method in brief: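 Neuronal line stably carrying a FLuc/NLuc coincidence reporter under the Parkin promoter, seeded 24 h, then dosed in 7-point series for 24 h at 37 C. NLuc luminescence read after FLuc; normalized to DMSO and positive control (100%).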

Tyrosine-protein kinase Yes (Homo sapiens), sequence (P07947 whole entry, looked up): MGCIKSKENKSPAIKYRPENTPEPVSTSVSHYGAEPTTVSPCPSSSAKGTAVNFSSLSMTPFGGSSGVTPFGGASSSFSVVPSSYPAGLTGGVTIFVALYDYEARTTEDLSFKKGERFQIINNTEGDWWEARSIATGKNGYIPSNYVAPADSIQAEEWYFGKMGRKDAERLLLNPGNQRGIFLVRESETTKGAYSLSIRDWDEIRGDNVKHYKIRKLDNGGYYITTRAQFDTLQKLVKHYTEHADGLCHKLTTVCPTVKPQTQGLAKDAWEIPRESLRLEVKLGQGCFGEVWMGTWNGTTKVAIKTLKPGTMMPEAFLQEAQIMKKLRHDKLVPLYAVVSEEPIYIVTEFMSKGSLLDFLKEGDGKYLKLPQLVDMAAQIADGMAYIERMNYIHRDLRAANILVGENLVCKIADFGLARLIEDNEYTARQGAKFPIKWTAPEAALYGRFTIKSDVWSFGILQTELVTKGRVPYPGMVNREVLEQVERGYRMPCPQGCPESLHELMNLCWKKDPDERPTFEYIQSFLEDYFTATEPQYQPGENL

`CCN(CC)CCCC(C)Nc1nc(C)cc(Nc2ccc3nc(C)cc(N)c3c2)n1` (centres undefined): the molecule was called inactive in [1] and in assay [8]. For the same molecule, the Potency result in assay [2], in assay [5], in assay [6] and in [7] was “inactive” each time. Also, in [3], the viability (% of control) turned out to be 65.5%. Moreover, the viability, percent of control in assay [4] was 67.9%.

For the molecule `Cn1cc(-c2ccc3nnc(C(F)(F)c4ccc5ncccc5c4)n3n2)cn1`, the molecule was called inactive in assay [1] and in [8]. In addition, the Potency result in assay [2], in assay [5], in [6] and in [7] was “inactive” each time. In assay [3], the viability (% of control) is 76.9%. Also, the viability, percent of control in assay [4] turned out to be 86.8%.

Turning to `NC(=O)c1ccc(-c2nc(-c3ccc4c(c3)OCO4)c(-c3ccccn3)[nH]2)cc1`, the molecule was called inactive in [1] and in assay [8]. Also, the Potency entry in [2], in assay [5], in assay [6] and in [7] was “inactive” in each case. The viability (% of control) in assay [3] is 92.5%. For the same molecule, the viability, percent of control in assay [4] was 121%.

With `CC(C)(N)C(=O)N[C@H](COCc1ccccc1)C(=O)N1CCC2(CC1)CN(S(C)(=O)=O)c1ccccc12`, the result in [1] and in [8] was inactive. For the same molecule, the Potency entry in [2], in assay [5], in [6] and in assay [7] was “inactive” throughout. The viability (% of control) in assay [3] worked out at 48.1%. For the same molecule, the viability, percent of control in assay [4] stood at 69.2%.

Turning to `CC[C@@H](C)[C@H](NC(=O)[C@H](CC1CCCCC1)NC(=O)c1ccno1)C(=O)N1CCC2(CCc3ccccc32)CC1`, the molecule was classed as inactive in assay [1] and in assay [8]. Besides, the Potency result in assay [2], in assay [5], in [6] and in [7] was “inactive” in each case. Further, in [3], the viability (% of control) stood at 62.6%. Besides, the viability, percent of control in assay [4] came to 65.5%.

For `Cc1[nH]c(=O)c(C#N)cc1-c1ccc2nccn2c1`, the molecule was classed as inactive in [1], in assay [8], in assay [9] and in assay [10]. Further, the Potency result in assay [2], in [5], in assay [6], in assay [7] and in assay [11] was “inactive” in each case. Besides, the viability (% of control) in [3] worked out at 104%. The viability, percent of control in [4] is 78.9%.

On to `COc1ccccc1[C@H](c1cccc2ccccc12)[C@@](C)(C#N)C(=O)N1CCC(c2cccc(C(F)(F)F)c2)CC1`, for which the outcome in [1] and in assay [8] was inactive. Further, the Potency entry in assay [2], in [5], in [6] and in assay [7] was “inactive” throughout. Further, in assay [3], the viability (% of control) came out at 83.6%. For the same molecule, the viability, percent of control in [4] is 95.2%.

For `CN[C@@H](C)C(=O)N[C@H]1CCCC[C@H]2CC[C@@H](C(=O)N[C@@H](c3ccccc3)c3cn(CCCCc4ccc(CCCCn5cc([C@@H](NC(=O)[C@@H]6CC[C@@H]7CCCC[C@H](NC(=O)[C@H](C)NC)C(=O)N76)c6ccccc6)nn5)cc4)nn3)N2C1=O`, the call in assay [1] and in assay [8] was inactive. Besides, the Potency entry in assay [2], in assay [5], in [6] and in assay [7] was “inactive” each time. Besides, in assay [3], the viability (% of control) was found to be 7.59%. Also, the viability, percent of control in [4] stood at 15.5%.

Turning to `OCCn1cc(-c2cnc3nnn(Cc4ccc5ncccc5c4)c3n2)cn1`, the call in assay [1] and in assay [8] was inactive. Also, the Potency entry in assay [2], in assay [5], in assay [6] and in assay [7] was “inactive” each time. For the same molecule, the viability (% of control) in [3] was 75.8%. Besides, the viability, percent of control in assay [4] came out at 79.7%.

As for `Cc1oncc1C(=O)Nc1ccc(C(F)(F)F)cc1`, the result in [1] and in [8] was inactive. Besides, the Potency entry in assay [2], in assay [5], in assay [6] and in assay [7] was “inactive” throughout. The viability (% of control) in [3] was 54%. The viability, percent of control in assay [4] came to 84%.

On to `O=C1[C@H](Cc2ccc(O)cc2)N2C(=O)CCN(C(=O)NCc3ccccc3)[C@H]2CN1Cc1cccc2ccccc12`, for which the outcome in assay [1] and in [8] was inactive. The Potency entry in assay [2], in assay [6] and in assay [7] was “inactive” in each case. Besides, in assay [3], the viability (% of control) was 27.3%. Also, the viability, percent of control in assay [4] was found to be 32.2%. For the same molecule, the Potency in assay [5] is 23.5 µM (active).

Turning to `CN(C)C(=O)c1ccc(S(=O)(=O)c2ccc(NC(=O)[C@@](C)(O)C(F)(F)F)c(Cl)c2)cc1`, the molecule was classed as inactive in assay [1] and in assay [8]. In addition, the Potency result in [2], in assay [5], in assay [6] and in [7] was “inactive” each time. In addition, in assay [3], the viability (% of control) was 73%. Also, the viability, percent of control in [4] came to 86.5%.

With `CCCc1nc2c(C)cc(-c3nc4ccccc4n3C)cc2n1Cc1ccc(-c2ccccc2C(=O)O)cc1`, the result in assay [1] and in assay [8] was inactive. For the same molecule, the Potency entry in assay [2], in assay [5], in [6] and in assay [7] was “inactive” throughout. Moreover, in assay [3], the viability (% of control) was 71.5%. Moreover, the viability, percent of control in [4] worked out at 70.6%.

Take `COc1cc2c(cc1OC)CN(CCc1ccc(NC(=O)c3cccc4c(=O)c5cccc(OC)c5[nH]c34)cc1)CC2`: the outcome in assay [1] and in assay [8] was inactive. The Potency result in [2], in assay [5], in assay [6] and in [7] was “inactive” in each case. Further, the viability (% of control) in assay [3] came to 56%. The viability, percent of control in [4] was determined as 0.316%.

For the molecule `CCOC(=O)C1=C[C@@]2(CC)CCCN3CCc4c(n1c1ccccc41)[C@H]32`, the molecule was called inactive in assay [1] and in assay [8]. The Potency result in [2], in assay [5], in assay [6] and in assay [7] was “inactive” throughout. Also, the viability (% of control) in [3] was 87.1% [at 29.8 µM]. For the same molecule, the viability, percent of control in assay [4] turned out to be 96.9% [at 29.8 µM].

For `N#Cc1ccc(C(c2ccc(C#N)cc2)n2cncn2)cc1`, the outcome in [1] and in [8] was inactive. The Potency result in assay [2], in assay [5], in assay [6] and in [7] was “inactive” each time. In assay [3], the viability (% of control) was found to be 71.5%. Besides, the viability, percent of control in assay [4] worked out at 110%.

Turning to `Fc1ccc(Cl)cc1-c1nc(Nc2ccncc2)c2nccnc2n1`, the result in assay [1] and in assay [8] was inactive. Besides, the Potency result in assay [2], in assay [5], in [6] and in [7] was “inactive” in each case. In addition, the viability (% of control) in assay [3] was determined as 98.1%. In assay [4], the viability, percent of control worked out at 93.2%.

As to `COc1ccc(CC2=NN3C([C@@H](CCc4ccccc4)[C@@H](C)O)=NC(C)C3C(=O)N2)cc1OC` (some centres undefined), the outcome in assay [1] and in [8] was inactive. The Potency entry in assay [2], in assay [5], in assay [6] and in [7] was “inactive” each time. In addition, the viability (% of control) in assay [3] was 72.3%. The viability, percent of control in [4] was determined as 73.7%.

As to `CCCc1nn(C)c2c(=O)[nH]c(-c3cc(S(=O)(=O)N4CCN(C)CC4)ccc3OCC)nc12`, the outcome in [1] and in [8] was inactive. Moreover, the Potency entry in assay [2], in assay [5], in [6] and in [7] was “inactive” throughout. Further, the viability (% of control) in [3] was found to be 102%. Also, the viability, percent of control in assay [4] came out at 106%.

On to `CNC(=O)c1ccccc1Sc1ccc2c(/C=C/c3ccccn3)n[nH]c2c1`, for which the molecule was classed as inactive in [1]. For the same molecule, the Potency result in assay [2], in assay [5] and in [6] was “inactive” in each case. Moreover, the viability (% of control) in assay [3] is 23.8%. Also, the viability, percent of control in assay [4] amounted to 56.4%.

With `CC1(C)SCCN(S(=O)(=O)c2ccc(OCC#CCO)cc2)[C@@H]1C(=O)NO`, the outcome in [1] and in assay [8] was inactive. In addition, the Potency result in assay [2], in [5], in assay [6] and in assay [7] was “inactive” in each case. The viability (% of control) in [3] worked out at 84.4%. Besides, in [4], the viability, percent of control was 97.2%.
